The record followed here is ChEMBL document CHEMBL3988442, “University of Dundee, Small-Polar-MMV Screening Library” (2021).

Common to all, as to design: scale not given: direction of the effect not stated beside the values
The target of experiment [1] is Protein translocase subunit SecA (Escherichia coli (strain K12)) (UniProt P10408). Description: Assay to Identify E. coli SecA ATPase Inhibitors. Format: functional. The note with it: 30 µM.
The target in experiment [2] is T1, Ubiquitin-activating enzyme e1, putative (Leishmania donovani (strain BPK282A1)) (UniProt E9BSI1).
T1 sequence (whole entry): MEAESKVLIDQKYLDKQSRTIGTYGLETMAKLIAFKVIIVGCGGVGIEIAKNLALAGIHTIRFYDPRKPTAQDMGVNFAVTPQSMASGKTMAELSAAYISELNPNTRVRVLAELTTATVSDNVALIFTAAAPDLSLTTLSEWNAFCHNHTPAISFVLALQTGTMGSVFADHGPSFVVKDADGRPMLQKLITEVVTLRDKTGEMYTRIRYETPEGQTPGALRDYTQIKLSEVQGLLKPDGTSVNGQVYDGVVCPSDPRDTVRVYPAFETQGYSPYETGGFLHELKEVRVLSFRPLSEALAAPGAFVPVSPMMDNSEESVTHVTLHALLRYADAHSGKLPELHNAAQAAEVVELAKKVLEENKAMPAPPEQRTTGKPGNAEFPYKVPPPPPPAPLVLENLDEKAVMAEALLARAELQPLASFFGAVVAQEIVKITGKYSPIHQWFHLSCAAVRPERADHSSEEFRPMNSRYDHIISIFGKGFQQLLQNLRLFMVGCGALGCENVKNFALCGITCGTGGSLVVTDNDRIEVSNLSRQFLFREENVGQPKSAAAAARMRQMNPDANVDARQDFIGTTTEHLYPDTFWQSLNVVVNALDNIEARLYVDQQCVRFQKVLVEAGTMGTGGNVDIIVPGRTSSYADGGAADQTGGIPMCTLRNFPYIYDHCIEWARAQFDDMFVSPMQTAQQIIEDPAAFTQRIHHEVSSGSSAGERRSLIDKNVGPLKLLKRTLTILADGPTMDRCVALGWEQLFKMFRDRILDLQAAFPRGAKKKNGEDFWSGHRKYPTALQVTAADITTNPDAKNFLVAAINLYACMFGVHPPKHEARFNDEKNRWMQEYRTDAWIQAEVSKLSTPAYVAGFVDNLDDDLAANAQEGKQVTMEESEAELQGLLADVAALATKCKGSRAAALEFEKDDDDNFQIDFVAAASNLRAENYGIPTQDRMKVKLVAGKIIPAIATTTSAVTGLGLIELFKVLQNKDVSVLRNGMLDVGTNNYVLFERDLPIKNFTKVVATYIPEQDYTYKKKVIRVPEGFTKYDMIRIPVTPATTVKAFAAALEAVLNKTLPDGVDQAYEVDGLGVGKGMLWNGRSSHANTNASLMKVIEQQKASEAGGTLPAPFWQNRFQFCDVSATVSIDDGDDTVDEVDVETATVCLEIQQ
Description: Leishmania donovani Ubiquitin Activating Enzyme (LdE1). Format: functional. Particulars: 30 µM.

Experiment [3] concerns the target AMP-activated protein kinase, AMPK (Homo sapiens) (UniProt P54646+O43741+P54619+Q9UGJ0+Q9Y478+Q13131+Q9UGI9). Description: AMP-dependent Kinase enzyme assay. An in vitro enzyme assay that detects ADP turnover that is directly proportional to AMPK activity. This uses naive AMPK that is activated during the assay with MK-8722. Particulars: 30 µM. Format: functional.

The target in experiment [4] is Sialic acid-binding Ig-like lectin 9 (Homo sapiens) (UniProt Q9Y336). Description: Hs-Siglec9 ALPHAscreen SOP 20170721. The note with it: 10 µM. On the technique in general: Bead proximity is the source of the signal in Alpha formats.
Chain of Sialic acid-binding Ig-like lectin 9 (Homo sapiens) (Q9Y336 whole entry): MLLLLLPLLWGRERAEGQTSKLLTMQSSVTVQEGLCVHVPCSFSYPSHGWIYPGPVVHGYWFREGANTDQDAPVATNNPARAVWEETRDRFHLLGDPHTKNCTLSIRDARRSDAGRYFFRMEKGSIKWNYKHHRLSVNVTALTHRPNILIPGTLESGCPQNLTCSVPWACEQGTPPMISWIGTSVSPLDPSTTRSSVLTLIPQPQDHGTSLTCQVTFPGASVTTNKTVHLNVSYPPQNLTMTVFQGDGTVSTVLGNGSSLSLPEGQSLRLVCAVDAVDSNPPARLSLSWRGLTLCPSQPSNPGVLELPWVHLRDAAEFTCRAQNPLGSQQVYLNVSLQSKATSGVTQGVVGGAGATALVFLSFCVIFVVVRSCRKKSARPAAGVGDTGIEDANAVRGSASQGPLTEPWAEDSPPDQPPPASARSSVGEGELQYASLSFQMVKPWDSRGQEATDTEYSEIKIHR
A further experiment concerns Trypanosoma cruzi. Description: Trypanosoma cruzi phosphomannomutase and mannose-1-phosphate guanylyltransferase assay. In kind it is functional. The note with it: 10 µM.
The target of experiment [5] is T2, Arginase-2, mitochondrial (Homo sapiens) (UniProt P78540).
T2 sequence (whole entry): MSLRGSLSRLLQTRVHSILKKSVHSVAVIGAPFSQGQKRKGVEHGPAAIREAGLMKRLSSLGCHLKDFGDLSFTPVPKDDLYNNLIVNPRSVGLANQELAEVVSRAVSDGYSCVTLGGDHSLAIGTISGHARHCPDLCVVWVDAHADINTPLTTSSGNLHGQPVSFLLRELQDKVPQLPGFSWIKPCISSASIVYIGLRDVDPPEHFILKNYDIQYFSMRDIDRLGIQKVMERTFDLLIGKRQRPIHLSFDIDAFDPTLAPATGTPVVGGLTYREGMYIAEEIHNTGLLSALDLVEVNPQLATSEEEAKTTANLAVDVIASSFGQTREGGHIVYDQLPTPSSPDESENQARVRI
Description: in vitro enzyme assay to detect the production of urea directly proportional to the activity of Arginase II. Further: in the data most compounds retested in dose-response had high values. In kind it is functional. The note with it: 33.3 µM.

Experiment [6] has as its target T3, Proteasome subunit beta (Trypanosoma cruzi) (UniProt O96673).
T3 sequence (whole entry): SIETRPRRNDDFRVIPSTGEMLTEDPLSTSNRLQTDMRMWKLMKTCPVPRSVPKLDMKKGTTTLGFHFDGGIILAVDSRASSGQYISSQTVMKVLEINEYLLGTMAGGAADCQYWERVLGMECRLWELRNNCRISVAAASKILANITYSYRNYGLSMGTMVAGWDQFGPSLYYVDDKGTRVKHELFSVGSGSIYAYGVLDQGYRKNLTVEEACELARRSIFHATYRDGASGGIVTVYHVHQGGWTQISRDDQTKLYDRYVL
In words: Trypanosoma cruzi proteasome chymotrypsin-like activity (TcProtChymo) assay. Further: in the data most compounds retested in dose-response had high values. In kind it is functional. Particulars: 9.37 µM.

For a further experiment, the species on record is Homo sapiens. Description: To identify inhibition of the IFN signalling (Jak-Stat) pathway via expression of an eGFP reporter gene under the control of an IFN-stimulated response element (ISRE) containing MxA promoter. In kind it is functional. The note with it: 30 µM. Background: Reporter assays use an easily measured gene product as a stand-in for the process of interest.

In experiment [7] the target is T4, Tyrosyl-tRNA synthetase, putative (Trypanosoma cruzi (strain CL Brener)) (UniProt Q4DSP6).
T4 sequence (whole entry): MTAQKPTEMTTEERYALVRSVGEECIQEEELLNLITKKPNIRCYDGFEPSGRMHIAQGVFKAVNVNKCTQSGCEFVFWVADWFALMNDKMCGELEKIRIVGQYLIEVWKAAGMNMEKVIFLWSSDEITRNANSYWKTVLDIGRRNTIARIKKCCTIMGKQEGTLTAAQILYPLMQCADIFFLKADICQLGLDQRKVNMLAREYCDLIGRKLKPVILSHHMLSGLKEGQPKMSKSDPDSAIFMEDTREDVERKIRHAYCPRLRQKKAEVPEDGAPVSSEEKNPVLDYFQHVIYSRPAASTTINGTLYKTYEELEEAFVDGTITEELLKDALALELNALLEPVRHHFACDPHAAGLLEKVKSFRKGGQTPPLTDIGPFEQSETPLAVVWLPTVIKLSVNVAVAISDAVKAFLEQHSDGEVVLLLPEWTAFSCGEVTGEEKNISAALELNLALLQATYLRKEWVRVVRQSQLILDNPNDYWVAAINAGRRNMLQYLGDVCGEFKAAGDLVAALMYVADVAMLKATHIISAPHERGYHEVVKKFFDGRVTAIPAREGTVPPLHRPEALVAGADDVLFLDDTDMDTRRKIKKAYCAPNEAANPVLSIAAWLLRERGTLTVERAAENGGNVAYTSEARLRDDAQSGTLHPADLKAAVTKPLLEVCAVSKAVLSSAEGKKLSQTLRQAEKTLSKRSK
In words: Trypanosoma cruzi tyrosyl tRNA synthetase (TcYRS) _High Tyrosine SOP. Further: in the data most compounds retested in dose-response had high values. In kind it is functional. Particulars: 30 µM.

In experiment [8] the target is T4, Tyrosyl-tRNA synthetase, putative (Trypanosoma cruzi (strain CL Brener)). Description: Trypanosoma cruzi tyrosyl tRNA synthetase (TcYRS) SOP. In kind it is functional. The note with it: 30 µM.
Experiment [9] addresses Chromo domain-containing protein 1 (Saccharomyces cerevisiae (strain ATCC 204508 / S288c) (Baker's yeast)) (UniProt P32657). Description: ScCHD-1 Enzyme Inhibition Assay. Further: in the data most compounds retested in dose-response had high values. Particulars: 30 µM. In kind it is functional.

Structures are written as SMILES. For some assays here: Results with a measured potency or affinity are listed apart.

Chain of Chromo domain-containing protein 1 (Saccharomyces cerevisiae (strain ATCC 204508 / S288c) (Baker's yeast)) (P32657 whole entry, the tested form may be a part): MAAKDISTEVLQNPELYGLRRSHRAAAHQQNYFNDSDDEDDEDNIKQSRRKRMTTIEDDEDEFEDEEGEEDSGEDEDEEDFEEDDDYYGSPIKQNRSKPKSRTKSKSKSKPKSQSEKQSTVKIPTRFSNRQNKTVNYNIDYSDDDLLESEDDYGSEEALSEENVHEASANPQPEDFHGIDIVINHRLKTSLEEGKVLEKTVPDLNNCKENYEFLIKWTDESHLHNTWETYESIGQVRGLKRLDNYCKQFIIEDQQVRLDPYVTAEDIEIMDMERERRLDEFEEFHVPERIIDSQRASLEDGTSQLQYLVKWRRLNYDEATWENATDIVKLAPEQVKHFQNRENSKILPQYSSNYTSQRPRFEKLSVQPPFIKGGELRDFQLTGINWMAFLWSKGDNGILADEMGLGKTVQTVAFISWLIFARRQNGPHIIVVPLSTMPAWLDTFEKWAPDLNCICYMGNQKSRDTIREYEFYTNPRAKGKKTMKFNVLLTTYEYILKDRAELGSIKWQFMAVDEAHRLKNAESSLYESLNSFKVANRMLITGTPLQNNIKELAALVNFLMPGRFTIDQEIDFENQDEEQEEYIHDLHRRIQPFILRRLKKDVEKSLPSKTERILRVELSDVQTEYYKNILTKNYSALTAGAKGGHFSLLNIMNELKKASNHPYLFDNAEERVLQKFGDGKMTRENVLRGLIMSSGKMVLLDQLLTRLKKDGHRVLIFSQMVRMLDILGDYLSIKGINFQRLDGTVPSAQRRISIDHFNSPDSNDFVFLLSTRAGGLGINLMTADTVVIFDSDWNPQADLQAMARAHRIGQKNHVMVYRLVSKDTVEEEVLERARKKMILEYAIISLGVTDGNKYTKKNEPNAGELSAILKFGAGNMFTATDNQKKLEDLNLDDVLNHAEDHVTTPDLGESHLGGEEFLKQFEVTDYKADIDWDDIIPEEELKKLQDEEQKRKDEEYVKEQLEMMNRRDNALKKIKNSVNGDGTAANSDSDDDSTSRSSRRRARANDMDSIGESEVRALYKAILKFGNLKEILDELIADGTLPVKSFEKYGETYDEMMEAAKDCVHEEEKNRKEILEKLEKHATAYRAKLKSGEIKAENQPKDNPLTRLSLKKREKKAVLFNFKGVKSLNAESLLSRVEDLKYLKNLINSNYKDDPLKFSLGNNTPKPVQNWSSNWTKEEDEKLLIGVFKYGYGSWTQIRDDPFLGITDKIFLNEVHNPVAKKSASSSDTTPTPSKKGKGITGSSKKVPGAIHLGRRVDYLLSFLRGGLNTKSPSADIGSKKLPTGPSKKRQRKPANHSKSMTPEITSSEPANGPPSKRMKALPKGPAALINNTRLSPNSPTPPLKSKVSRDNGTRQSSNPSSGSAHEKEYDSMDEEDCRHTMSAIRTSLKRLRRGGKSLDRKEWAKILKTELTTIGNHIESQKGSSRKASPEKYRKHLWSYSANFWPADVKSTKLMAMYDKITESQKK
Chain of Protein translocase subunit SecA (Escherichia coli (strain K12)) (P10408 whole entry): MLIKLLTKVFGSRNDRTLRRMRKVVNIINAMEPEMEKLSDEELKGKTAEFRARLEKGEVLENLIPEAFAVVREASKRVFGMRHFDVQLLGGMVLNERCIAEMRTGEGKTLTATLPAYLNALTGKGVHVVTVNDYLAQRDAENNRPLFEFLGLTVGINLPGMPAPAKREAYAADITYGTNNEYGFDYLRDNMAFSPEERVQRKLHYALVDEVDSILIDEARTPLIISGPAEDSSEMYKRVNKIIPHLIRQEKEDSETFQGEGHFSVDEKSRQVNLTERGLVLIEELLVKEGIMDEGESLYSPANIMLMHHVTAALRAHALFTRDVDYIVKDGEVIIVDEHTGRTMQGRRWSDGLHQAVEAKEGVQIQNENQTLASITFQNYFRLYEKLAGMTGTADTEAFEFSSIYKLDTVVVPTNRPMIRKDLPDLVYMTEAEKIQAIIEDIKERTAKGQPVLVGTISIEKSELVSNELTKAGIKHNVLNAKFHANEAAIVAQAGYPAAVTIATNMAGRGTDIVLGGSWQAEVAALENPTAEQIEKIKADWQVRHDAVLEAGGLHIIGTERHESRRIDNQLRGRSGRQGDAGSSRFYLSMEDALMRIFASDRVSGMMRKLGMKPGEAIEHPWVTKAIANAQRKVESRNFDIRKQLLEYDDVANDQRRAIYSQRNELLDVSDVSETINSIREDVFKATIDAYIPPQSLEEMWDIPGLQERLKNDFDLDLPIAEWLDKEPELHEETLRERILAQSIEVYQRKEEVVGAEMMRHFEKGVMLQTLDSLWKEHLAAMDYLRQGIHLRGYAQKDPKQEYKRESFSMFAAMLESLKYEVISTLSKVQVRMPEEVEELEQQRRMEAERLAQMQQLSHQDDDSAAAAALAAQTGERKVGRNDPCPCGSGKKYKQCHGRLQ

`COCCN(C)C(=O)Nc1ccc2c(ccn2CCOC)c1`: the Percent Effect in experiment [1] was -6.84%; in experiment [2] it was 28.9%; in experiment [3] it was -12.8%; in experiment [4] it was 0.86%; with Trypanosoma cruzi, 6.33%; in experiment [5], -1.18%. Moreover, the Percent Effect was -0.0959% in experiment [6]; 1.75% in the experiment listed under Homo sapiens; 4.25% in experiment [7]; 13% in experiment [8]; -17.1% in experiment [9].
Take `Cn1c2c(ccc1=O)CC(NS(C)(=O)=O)CC2` (stereo not given): the Percent Effect in experiment [1] was -7.68%; in [2], 5.33%; in experiment [3], 5.05%; in experiment [4] it was -7.17%; with Trypanosoma cruzi it was -1.97%; in experiment [5], -0.233%. In addition, the Percent Effect in experiment [6] is -1.15%; in the experiment filed under Homo sapiens, 20.7%; in [7] it was 2.13%; in experiment [8], -3.85%; in experiment [9], -1.57%.
`CC(=O)N1CC[C@H]2OCC[C@@]2(C(=O)NCc2ccco2)C1`: the Percent Effect in [1] was -5.68%; in [2] it was 5.33%; in experiment [3], -0.449%; in [4], 12.6%; with Trypanosoma cruzi it was -2.12%; in experiment [5] it was -44.3%. The Percent Effect was 11.3% in [6]; -5.97% in the experiment filed under Homo sapiens; 4.17% in experiment [7]; 5% in experiment [8]; -6.83% in experiment [9].
Take `CN(C)C(=O)CS(=O)(=O)Cc1cc(Cl)c2c(c1)OCO2`: the Percent Effect in [1] was -3.08%; in experiment [2] it was 18.4%; in experiment [3], -1.27%; in experiment [4], 2.86%; in the experiment on Trypanosoma cruzi, -0.654%; in [5] it was 3.96%. Also, the Percent Effect is 5.16% in experiment [6]; -13.9% in the experiment filed under Homo sapiens; 6.4% in experiment [7]; 23.5% in experiment [8]; -7.39% in experiment [9].
In the case of `CC(NC(=O)NCC1(O)CCC1)c1ccc(OCC2CC2)c(F)c1` (stereo not given), the Percent Effect in [1] is -6.25%; in experiment [2] it was 10.5%; in experiment [3] it was 0.839%; in experiment [4] it was 9.9%; in the experiment on Trypanosoma cruzi it was 1.85%; in experiment [5] it was -24.9%. Also, the Percent Effect in experiment [6] was 10.3%; in the experiment listed under Homo sapiens, 14%; in experiment [7], 3.19%; in experiment [8], 7.79%; in experiment [9] it was -3.31%.
Consider `O=C(c1cnccn1)N1CCc2ncnc(-c3cccnc3)c2CC1`, for which the Percent Effect is -5.31% in [1]; 2.67% in experiment [2]; -1.38% in experiment [3]; -1.29% in experiment [4]; 0.386% in the experiment with Trypanosoma cruzi; -43.5% in experiment [5]. Also, the Percent Effect was 6.33% in [6]; -9.47% in the experiment filed under Homo sapiens; 0% in experiment [7]; 5% in experiment [8]; -3.12% in [9].
Turning to `Cc1c(C(=O)N2CCCC2c2cnn(C)c2)nnn1-c1ccccc1` (stereo not given), the Percent Effect in experiment [1] is -5.12%; in [2], 13.5%; in experiment [3] it was -11.2%; in experiment [4], 15.4%; in the experiment on Trypanosoma cruzi, 4.55%; in experiment [5] it was -3.14%. In addition, the Percent Effect is 9.87% in experiment [6]; 8.27% in the experiment filed under Homo sapiens; 0.99% in experiment [7]; 13.4% in experiment [8]; -7.97% in experiment [9].
As to `Cn1cc2c(n1)C(COCC1CC1)CN(Cc1ccccn1)C2` (stereo not given), the Percent Effect was -6.24% in experiment [1]; -2.7% in experiment [2]; 0.433% in [3]; -2.97% in experiment [4]; 4.2% with Trypanosoma cruzi; -0.319% in experiment [5]. The Percent Effect amounted to 9.22% in experiment [6]; 9.46% in the experiment filed under Homo sapiens; 6.49% in experiment [7]; 10.3% in experiment [8]; 4.91% in [9].
Consider `O=C(Cc1ccc2c(c1)OCO2)N1CCCN(c2ccccc2)CC1`, for which the Percent Effect in experiment [1] was -6.04%; in experiment [2], 13.7%; in [3], 3.46%; in [4], 5.03%; with Trypanosoma cruzi it was 0.992%; in experiment [5], -2%. Further, the Percent Effect in experiment [6] was 4.54%; in the experiment listed under Homo sapiens, 10.8%; in experiment [7] it was 3.12%; in experiment [8], 11.1%; in experiment [9], -0.294%.
For `COc1ccc(NC(=O)N2CCN(c3ncccn3)CC2)cn1`, the Percent Effect in [1] was -0.45%; in experiment [2] it was 8.22%; in experiment [3], 2.23%; in [4], -2.77%; with Trypanosoma cruzi it was -3.53%; in [5], 3.64%. Besides, the Percent Effect was 7.63% in [6]; 11.7% in the experiment listed under Homo sapiens; 4.3% in experiment [7]; 10% in experiment [8]; -3.82% in experiment [9].
